Experiment [1] deals with Tyrosine-protein kinase CSK (Homo sapiens) (UniProt P41240). To be noted: at 1 µM.
Experiment [2] addresses T1, Discoidin domain-containing receptor 2 (Homo sapiens) (UniProt Q16832).
T1 sequence (whole entry): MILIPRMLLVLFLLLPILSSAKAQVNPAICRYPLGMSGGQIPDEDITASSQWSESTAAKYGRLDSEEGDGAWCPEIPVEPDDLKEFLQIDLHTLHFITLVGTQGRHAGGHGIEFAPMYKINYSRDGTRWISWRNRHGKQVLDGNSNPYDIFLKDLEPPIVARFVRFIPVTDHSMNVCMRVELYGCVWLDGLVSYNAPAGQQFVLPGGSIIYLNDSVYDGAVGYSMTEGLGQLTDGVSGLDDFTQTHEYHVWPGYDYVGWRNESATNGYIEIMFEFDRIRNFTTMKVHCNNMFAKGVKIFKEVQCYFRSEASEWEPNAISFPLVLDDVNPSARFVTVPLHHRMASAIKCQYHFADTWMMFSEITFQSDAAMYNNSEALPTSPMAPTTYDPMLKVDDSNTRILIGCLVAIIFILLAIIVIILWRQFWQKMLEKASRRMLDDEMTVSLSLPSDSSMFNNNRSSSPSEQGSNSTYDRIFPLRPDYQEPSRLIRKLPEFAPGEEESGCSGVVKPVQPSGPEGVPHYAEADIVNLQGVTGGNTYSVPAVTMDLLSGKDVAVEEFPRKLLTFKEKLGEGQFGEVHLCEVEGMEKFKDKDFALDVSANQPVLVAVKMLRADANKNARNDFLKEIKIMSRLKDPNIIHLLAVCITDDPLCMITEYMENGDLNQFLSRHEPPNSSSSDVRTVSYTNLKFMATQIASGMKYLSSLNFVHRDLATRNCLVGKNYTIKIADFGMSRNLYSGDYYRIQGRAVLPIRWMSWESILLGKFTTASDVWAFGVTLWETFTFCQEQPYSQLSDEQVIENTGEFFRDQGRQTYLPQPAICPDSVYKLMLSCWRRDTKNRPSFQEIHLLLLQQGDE
To be noted: at 0.1 µM.

Experiment [3] has as its target T1, Discoidin domain-containing receptor 2 (Homo sapiens). To be noted: at 1 µM.
The target of experiment [4] is Epidermal growth factor receptor (Homo sapiens) (UniProt P00533). Conditions: at 0.1 µM.
The target is the same in experiment [5]. To be noted: at 1 µM.
Experiment [6] concerns Epidermal growth factor receptor (Homo sapiens), P00533 [L858R]. To be noted: at 0.1 µM.
The test system is the same in experiment [7]. Conditions: at 1 µM.
The subject of experiment [8] is Epidermal growth factor receptor (Homo sapiens), P00533 [L861Q]. To be noted: at 0.1 µM.
The test system is the same in experiment [9]. Conditions: at 1 µM.
The test system of experiment [10] is Epidermal growth factor receptor (Homo sapiens), P00533 [T790M]. Conditions: at 0.1 µM.
For experiment [11] the test system is unchanged. To be noted: at 1 µM.
Experiment [12] concerns Epidermal growth factor receptor (Homo sapiens), P00533 [L858R,T790M]. Conditions: at 0.1 µM.
Experiment [13] has the same test system. To be noted: at 1 µM.
Experiment [14] deals with Ephrin type-A receptor 2 (Homo sapiens) (UniProt P29317). Conditions: at 0.1 µM.
The target is the same in experiment [15]. Conditions: at 1 µM.
For experiment [16], the target named is T2, Ephrin type-A receptor 3 (Homo sapiens) (UniProt P29320).
T2 sequence (whole entry): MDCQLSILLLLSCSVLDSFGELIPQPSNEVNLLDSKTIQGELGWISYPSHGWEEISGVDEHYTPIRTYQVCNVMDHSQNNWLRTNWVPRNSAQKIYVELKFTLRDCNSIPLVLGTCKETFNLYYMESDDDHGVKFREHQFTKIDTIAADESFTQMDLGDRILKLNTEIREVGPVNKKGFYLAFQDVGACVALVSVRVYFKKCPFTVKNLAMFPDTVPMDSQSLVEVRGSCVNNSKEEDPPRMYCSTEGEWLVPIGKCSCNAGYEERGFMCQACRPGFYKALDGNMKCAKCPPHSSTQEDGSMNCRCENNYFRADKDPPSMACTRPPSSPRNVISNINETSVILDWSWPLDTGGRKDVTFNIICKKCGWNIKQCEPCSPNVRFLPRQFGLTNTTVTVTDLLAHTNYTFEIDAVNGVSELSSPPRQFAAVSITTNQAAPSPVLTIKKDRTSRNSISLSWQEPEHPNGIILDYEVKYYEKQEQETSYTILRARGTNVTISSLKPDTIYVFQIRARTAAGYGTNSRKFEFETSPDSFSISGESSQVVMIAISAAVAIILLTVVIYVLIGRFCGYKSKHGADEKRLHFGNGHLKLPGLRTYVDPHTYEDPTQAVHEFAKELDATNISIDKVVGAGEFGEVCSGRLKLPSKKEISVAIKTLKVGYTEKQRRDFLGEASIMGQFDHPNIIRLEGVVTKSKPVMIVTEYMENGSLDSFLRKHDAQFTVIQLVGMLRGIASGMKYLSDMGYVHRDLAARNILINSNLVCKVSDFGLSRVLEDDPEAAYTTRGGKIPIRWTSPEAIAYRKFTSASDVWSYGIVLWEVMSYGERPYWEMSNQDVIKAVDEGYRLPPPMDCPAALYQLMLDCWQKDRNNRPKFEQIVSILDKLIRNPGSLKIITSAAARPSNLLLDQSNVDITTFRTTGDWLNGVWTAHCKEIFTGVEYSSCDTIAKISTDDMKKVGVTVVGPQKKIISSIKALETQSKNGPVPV
To be noted: at 0.1 µM.

The target in experiment [17] is T2, Ephrin type-A receptor 3 (Homo sapiens). To be noted: at 1 µM.
The target in experiment [18] is Ephrin type-A receptor 4 (Homo sapiens) (UniProt P54764). Conditions: at 0.1 µM.
Experiment [19] shares this target. Conditions: at 1 µM.
In experiment [20] the target is T3, Ephrin type-B receptor 2 (Homo sapiens) (UniProt P29323).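 Note: reported as mean inhibition of EPHB2, from the GSK PKIS dataset.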
T3 sequence (whole entry): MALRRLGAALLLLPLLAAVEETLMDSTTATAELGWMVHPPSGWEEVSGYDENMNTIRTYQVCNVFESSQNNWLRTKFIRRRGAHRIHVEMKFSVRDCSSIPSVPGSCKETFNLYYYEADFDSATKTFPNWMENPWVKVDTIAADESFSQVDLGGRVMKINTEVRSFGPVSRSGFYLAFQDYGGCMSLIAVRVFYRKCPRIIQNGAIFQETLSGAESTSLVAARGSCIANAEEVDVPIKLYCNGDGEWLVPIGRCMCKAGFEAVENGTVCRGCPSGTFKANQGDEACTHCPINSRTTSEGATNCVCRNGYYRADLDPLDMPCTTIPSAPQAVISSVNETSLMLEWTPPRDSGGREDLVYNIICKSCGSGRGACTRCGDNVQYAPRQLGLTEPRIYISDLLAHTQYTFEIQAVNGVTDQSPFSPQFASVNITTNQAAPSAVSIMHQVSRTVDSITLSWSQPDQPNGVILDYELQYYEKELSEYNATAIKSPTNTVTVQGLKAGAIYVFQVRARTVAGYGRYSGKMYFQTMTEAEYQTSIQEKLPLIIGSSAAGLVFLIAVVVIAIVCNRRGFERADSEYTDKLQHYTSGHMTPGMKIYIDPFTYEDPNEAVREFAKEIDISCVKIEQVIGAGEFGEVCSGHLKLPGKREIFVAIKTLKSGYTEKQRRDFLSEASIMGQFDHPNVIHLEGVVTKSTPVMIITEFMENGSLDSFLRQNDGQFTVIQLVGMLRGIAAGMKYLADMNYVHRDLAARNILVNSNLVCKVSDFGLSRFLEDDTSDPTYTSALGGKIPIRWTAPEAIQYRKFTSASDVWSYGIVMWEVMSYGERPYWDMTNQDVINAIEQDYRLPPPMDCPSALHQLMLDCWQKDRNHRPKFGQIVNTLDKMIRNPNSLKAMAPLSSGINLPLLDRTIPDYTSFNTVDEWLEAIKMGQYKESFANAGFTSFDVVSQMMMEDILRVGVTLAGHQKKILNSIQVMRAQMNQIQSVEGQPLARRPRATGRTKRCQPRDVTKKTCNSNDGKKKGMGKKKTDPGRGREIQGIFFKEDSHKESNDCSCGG
Conditions: at 0.1 µM.

6 compounds from ChEMBL document CHEMBL1961873, “Compounds: GSK PKIS; Assays: Nanosyn kinase panel” (2012) can be followed below.

By inhibition is commonly meant the drop in the measured response relative to a control, in per cent.

The structures appear in SMILES notation.

Epidermal growth factor receptor (Homo sapiens), P00533 [L858R], sequence (P00533 whole entry L858R): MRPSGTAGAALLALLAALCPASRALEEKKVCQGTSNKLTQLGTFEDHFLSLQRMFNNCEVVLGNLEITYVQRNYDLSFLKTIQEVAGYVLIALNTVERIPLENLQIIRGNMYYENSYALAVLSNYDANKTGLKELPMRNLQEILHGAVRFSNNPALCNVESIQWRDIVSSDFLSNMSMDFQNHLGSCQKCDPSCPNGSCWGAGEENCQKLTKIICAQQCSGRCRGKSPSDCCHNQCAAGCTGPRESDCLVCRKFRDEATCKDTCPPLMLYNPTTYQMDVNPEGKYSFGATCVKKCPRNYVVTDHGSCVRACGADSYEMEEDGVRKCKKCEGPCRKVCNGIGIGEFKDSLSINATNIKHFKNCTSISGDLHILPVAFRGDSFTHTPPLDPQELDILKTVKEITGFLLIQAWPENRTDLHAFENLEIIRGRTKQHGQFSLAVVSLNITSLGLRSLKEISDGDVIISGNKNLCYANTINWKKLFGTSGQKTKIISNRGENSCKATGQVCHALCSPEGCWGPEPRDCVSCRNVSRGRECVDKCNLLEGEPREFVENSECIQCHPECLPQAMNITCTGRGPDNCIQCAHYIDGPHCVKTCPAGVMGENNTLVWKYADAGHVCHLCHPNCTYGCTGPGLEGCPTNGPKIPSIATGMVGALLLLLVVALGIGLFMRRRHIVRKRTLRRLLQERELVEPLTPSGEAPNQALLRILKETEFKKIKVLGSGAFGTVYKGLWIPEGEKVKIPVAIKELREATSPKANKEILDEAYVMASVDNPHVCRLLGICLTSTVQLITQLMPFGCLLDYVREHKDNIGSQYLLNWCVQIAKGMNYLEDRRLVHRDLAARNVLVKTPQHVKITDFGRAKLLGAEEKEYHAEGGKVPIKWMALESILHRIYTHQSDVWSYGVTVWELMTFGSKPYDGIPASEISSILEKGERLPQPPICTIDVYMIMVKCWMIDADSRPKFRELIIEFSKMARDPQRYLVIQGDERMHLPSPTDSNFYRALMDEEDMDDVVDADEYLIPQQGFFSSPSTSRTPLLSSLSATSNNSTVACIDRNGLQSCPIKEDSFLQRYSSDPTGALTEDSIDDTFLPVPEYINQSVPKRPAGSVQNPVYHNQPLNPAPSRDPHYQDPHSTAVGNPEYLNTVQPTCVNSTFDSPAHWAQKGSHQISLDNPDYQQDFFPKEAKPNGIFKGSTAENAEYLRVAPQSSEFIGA
Epidermal growth factor receptor (Homo sapiens), P00533 [L858R,T790M], sequence (P00533 whole entry T790M/L858R, looked up): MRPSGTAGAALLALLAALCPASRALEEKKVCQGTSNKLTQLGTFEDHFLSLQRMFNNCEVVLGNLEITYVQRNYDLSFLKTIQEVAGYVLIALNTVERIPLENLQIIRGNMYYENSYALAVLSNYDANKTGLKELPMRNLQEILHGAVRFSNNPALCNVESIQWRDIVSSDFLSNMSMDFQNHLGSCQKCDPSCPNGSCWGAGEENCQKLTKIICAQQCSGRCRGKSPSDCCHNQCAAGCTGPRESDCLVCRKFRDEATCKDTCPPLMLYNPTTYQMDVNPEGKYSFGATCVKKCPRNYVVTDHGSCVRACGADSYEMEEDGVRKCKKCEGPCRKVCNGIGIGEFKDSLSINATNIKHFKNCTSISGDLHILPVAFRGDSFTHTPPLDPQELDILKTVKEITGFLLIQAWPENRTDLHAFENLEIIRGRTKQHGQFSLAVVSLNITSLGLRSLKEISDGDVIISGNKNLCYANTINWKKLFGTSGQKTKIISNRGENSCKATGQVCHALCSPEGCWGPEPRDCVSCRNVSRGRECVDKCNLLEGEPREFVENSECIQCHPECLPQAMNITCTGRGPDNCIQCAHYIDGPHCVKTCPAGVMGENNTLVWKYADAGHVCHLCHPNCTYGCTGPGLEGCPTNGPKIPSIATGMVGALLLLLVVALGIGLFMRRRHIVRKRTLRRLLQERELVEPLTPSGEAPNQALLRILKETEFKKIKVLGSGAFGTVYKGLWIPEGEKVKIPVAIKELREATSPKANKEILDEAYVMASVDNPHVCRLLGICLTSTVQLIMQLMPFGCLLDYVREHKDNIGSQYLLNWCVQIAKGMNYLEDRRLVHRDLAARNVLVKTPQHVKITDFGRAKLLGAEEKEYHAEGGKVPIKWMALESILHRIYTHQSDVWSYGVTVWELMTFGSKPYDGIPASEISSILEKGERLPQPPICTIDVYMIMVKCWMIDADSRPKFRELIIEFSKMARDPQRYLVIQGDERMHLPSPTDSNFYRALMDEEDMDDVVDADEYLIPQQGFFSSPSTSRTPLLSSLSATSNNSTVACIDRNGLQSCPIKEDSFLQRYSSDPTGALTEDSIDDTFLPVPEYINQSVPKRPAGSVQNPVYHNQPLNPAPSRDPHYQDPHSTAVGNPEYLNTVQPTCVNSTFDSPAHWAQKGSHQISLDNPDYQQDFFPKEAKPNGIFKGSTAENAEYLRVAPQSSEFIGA
Ephrin type-A receptor 2 (Homo sapiens), sequence (P29317 whole entry): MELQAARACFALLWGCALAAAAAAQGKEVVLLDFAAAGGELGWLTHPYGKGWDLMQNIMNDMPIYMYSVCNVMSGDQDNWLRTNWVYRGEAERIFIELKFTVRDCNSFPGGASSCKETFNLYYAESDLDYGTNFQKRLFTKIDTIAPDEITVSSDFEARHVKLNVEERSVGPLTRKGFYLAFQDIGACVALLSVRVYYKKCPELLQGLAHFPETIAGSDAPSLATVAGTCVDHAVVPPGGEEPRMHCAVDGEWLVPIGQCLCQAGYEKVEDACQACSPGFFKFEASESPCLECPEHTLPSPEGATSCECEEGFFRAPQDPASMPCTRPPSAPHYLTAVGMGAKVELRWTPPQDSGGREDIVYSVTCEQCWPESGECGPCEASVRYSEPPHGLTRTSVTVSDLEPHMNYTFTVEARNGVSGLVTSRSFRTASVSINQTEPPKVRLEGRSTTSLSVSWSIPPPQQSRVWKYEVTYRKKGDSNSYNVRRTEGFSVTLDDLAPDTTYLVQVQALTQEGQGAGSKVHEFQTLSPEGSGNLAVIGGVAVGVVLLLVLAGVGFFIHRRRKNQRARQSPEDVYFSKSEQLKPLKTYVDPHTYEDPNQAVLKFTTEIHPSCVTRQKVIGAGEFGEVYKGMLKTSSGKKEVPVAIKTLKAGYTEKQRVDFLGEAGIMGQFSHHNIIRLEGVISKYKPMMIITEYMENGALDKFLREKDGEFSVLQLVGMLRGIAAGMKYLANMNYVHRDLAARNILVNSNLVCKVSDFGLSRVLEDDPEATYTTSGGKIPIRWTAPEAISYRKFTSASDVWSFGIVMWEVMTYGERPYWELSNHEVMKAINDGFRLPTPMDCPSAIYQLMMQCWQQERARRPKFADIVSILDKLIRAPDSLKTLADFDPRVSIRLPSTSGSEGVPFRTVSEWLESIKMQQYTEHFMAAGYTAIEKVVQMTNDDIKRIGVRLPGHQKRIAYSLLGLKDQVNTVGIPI
Epidermal growth factor receptor (Homo sapiens), sequence (P00533 whole entry): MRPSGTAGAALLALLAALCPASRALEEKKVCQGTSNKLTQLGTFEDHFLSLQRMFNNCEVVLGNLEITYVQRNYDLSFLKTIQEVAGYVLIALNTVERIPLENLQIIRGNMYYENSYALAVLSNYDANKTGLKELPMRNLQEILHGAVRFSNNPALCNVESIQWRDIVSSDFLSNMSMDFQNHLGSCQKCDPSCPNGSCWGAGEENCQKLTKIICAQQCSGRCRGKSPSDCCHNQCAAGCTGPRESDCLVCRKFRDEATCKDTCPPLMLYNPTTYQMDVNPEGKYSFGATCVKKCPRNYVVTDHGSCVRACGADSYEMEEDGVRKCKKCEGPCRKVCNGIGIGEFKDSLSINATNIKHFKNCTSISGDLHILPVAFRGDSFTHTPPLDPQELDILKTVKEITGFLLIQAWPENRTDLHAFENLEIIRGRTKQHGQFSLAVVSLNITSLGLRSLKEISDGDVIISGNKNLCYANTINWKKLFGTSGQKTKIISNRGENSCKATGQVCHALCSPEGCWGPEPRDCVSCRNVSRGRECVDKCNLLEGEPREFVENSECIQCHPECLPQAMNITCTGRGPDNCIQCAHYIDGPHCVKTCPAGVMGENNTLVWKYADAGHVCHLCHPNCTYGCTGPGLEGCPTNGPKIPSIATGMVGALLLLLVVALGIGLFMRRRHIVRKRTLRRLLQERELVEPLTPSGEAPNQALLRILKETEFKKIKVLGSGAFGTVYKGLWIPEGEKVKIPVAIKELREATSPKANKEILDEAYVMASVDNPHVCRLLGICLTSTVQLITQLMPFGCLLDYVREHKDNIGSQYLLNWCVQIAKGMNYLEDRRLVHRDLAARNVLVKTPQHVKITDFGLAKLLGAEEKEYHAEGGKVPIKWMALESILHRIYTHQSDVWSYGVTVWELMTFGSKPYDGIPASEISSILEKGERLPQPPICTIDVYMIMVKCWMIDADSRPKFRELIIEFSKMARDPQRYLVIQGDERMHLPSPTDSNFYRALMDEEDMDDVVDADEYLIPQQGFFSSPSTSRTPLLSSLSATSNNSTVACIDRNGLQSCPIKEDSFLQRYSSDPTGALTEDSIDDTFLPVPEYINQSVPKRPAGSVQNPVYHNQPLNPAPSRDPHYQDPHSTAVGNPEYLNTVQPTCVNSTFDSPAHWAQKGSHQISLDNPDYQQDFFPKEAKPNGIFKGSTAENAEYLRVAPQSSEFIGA
Tyrosine-protein kinase CSK (Homo sapiens), sequence (P41240 2-450 limits assumed): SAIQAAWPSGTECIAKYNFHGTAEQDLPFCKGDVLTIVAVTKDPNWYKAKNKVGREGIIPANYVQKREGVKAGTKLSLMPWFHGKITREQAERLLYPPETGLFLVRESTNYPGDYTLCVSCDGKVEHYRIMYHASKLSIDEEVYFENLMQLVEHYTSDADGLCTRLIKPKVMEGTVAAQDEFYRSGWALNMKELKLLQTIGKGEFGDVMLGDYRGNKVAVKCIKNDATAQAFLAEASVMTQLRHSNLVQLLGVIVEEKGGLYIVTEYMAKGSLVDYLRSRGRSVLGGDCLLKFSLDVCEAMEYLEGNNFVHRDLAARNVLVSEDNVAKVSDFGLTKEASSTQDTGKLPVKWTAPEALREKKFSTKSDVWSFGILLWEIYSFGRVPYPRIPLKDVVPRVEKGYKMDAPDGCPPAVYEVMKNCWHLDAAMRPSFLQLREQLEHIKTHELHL

As to `COc1ccc2cc(-c3c(-c4ccncc4)nc(-c4ccc([S+](C)[O-])cc4)n3C)ccc2c1` (stereo not given), the inhibition was -2.89% in [1]; 1.35% in experiment [2]; 3.95% in experiment [3]; 6.79% in experiment [4]; 3.4% in experiment [5]; 2.1% in [6]. Further, the inhibition in experiment [7] was 0.76%; in experiment [8] it was 1.88%; in experiment [9], 1.02%; in experiment [10], -0.14%; in [11], -0.54%; in [12], 1.75%. For the same compound, the inhibition in experiment [13] is 0.88%; in experiment [14], 1.69%; in [15], 1.61%; in experiment [16], 3.89%; in experiment [17], 5.2%; in [18], -2.82%. In addition, the figures for the inhibition in experiment [19] and in experiment [20] were 8.03% and 3.58%, respectively.

Take `Cc1ccc(C(=O)NC2CCCCC2)cc1-c1ccc(C(=O)NCC2CC2)cc1`: the inhibition in experiment [1] came out at 1.73%; in [2] it was 3.79%; in [3], 6.99%; in experiment [4] it was 10.6%; in [5], 14.3%; in [6], 1.02%. Besides, the inhibition in experiment [7] is 0.13%; in [8], 1.18%; in [9] it was 0.87%; in experiment [10], 0.94%; in [11], -2.05%; in experiment [12], -0.59%. For the same compound, the inhibition in experiment [13] was -0.67%; in experiment [14], 2.02%; in experiment [15], 1.67%; in [16] it was 5.5%; in experiment [17], 5.14%; in experiment [18], 8.35%. In addition, the results for the inhibition in experiment [19] and in experiment [20] were 3.57% and 6.79%, respectively.

Turning to `O=C1NC(=O)C(c2cccc(Cl)c2)=C1Nc1ccc(O)c(Cl)c1`, the inhibition in [1] is -5.59%; in experiment [2], -1.25%; in experiment [3], -1.13%; in [4] it was -0.21%; in experiment [5], 1.12%; in experiment [6], -2.01%. The inhibition in experiment [7] was -0.47%; in experiment [8], -0.43%; in [9], -0.33%; in experiment [10], -0.72%; in experiment [11], -0.85%; in experiment [12], 0.92%. The inhibition in experiment [13] is 0.61%; in experiment [14], 0.74%; in [15], 1.32%; in [16] it was 0.53%; in experiment [17], -2.04%; in [18] it was 1.17%. Moreover, the inhibition is -8.81% in experiment [19] and -3.19% in experiment [20].

Turning to `CCCN1CCC(Oc2cc(Nc3nc(Nc4cccc(F)c4C(N)=O)c4cc[nH]c4n3)c(OC)cc2Cl)CC1`, the inhibition in experiment [1] was found to be 0.71%; in experiment [2], 5.18%; in [3], 9.57%; in [4], 1.11%; in experiment [5], 2.64%; in experiment [6], 1.86%. Besides, the inhibition in experiment [7] is 1.31%; in [8], 1.13%; in [9] it was 0.75%; in experiment [10] it was -0.41%; in experiment [11], -0.49%; in [12], -2.63%. The inhibition was 2.79% in [13]; -1.48% in [14]; 0.75% in experiment [15]; -0.71% in [16]; 2.51% in [17]; 3.96% in experiment [18]. Also, the inhibition in [19] was 9.42%; in experiment [20], 5.31%.

As to `N#Cc1c(NC(=O)c2cccc3ccccc23)sc2c1CCCC2`, the inhibition was 0.21% in experiment [1]; 2.55% in experiment [2]; 2.6% in [3]; -4.77% in experiment [14]; -1.43% in experiment [15]; 2.05% in [16]. Besides, the inhibition in [17] amounted to 4.38%; in experiment [18] it was 6.92%; in [19], 2.64%; in [20] it was 5.23%.

Take `COc1cccc(-n2ncc3c(N/N=C/c4cccc(F)c4)ncnc32)c1`: the inhibition in experiment [1] is 4.81%; in experiment [2], 1.22%; in [3] it was 2.49%; in experiment [4], 0.53%; in experiment [5] it was 8.49%; in experiment [6] it was 6.62%. Also, the inhibition in experiment [7] is 37.9%; in [8], 2.52%; in experiment [9] it was 7.42%; in [10] it was -0.78%; in experiment [11] it was 0.45%; in experiment [12], -0.32%. Also, the inhibition in [13] was 2.54%; in experiment [14], -6.37%; in [15], -5.64%; in experiment [16], -1.03%; in [17] it was -0.95%; in [18], 4.81%. Besides, the inhibition in experiment [19] worked out at 2.57%; in experiment [20], 3.17%.
